Laboratory results as given in the supplement of paper PMC6555819.

Columns and labels:
Test in all cases: PBM binding z-score (relative to random genomic background probes); higher = stronger binding; sequences stand for … in GC…GCGATTGACAGCGTAGAATGAAGG
[1] = system: RARb homodimer (NR concentration 270 nM)
In short: (§1)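 Binding z-scores were set against random background probes. The data came from custom Agilent 4×180K protein-binding microarrays carrying double-stranded probes with 34-nt variable regions, incubated 1 h with ligand-free nuclear receptor dimers. Partner-specific antibodies detected binding, and scanned fluorescence was regression-normalized.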

[2] = system: RARg:RXRa (NR concentration 270 nM, RXRa partner concentration 90 nM)
In short: as §1

[3] = system: RARg homodimer (NR concentration 270 nM)
In short: as §1

[4] = system: RXRa DBDmut IVT, anti-RXR (DBD mutation: RXRa K156A/R161A, NR concentration 90 nM)
In short: as §1

[5] = system: RXRa homodimer (NR concentration 180 nM)
In short: as §1

[6] = system: THRa:RXRa (NR concentration 90 nM, RXRa partner concentration 90 nM)
In short: as §1

[7] = system: THRa homodimer (NR concentration 90 nM)
In short: as §1

[8] = system: VDR:RXRa (NR concentration 270 nM, RXRa partner concentration 90 nM)
In short: as §1

[9] = system: VDR homodimer (NR concentration 270 nM)
In short: as §1

Row | Sequence | PBM binding z-score [1] | PBM binding z-score [2] | PBM binding z-score [3] | PBM binding z-score [4] | PBM binding z-score [5] | PBM binding z-score [6] | PBM binding z-score [7] | PBM binding z-score [8] | PBM binding z-score [9]
1 | GCTTGTTGGTCAGTAAAAGGTCACACACCGGTCG | 5.37 | 5.53 | 4.67 | 0.545 | 5.16 | 3.5 | 2.15 | 3.86 | 1.68
2 | ATATGTAGGTTAGCTGGGGTCATTCTGACTAGGC | 3.66 | 3.88 | 2.79 | 2.08 | 5.12 | 5.12 | 3.04 | 6.29 | 5.3
3 | CCTTACGGGTCGAGGTTATAGCACGGGTGGTACG | 1.42 | 1.78 | 1.16 | -0.662 | 2.5 | 1.84 | 0.377 | 1.25 | 0.977
4 | CTCGAAAGGTCGGTTGAGGTAAGTATACGGATAA | 1.72 | 2.37 | 2.35 | 0.522 | 1.83 | 4.54 | 0.648 | 1.57 | 0.257
5 | GCTCGGAGGACAATGTCAGAGCTTTGTCCGTAGA | 0.0448 | -0.133 | 0.0822 | 0.18 | -0.593 | 0.348 | -0.612 | -0.573 | -0.447
6 | ATCTCTAGGTAAGTCTCAGTTCAGTGAAGAACGC | 1.02 | 0.158 | 0.271 | 0.813 | 0.0582 | 1.07 | 1.23 | 0.65 | 1.72
7 | TCGTGTAGATCAAAGGTTAAGAAAGCCGAAGCCT | 1.47 | 1.76 | 0.92 | 0.608 | 3.14 | 1.33 | 0.108 | 1.45 | 0.111
8 | CGAACTAGGTCAGAACAGGACAGTGATGGATGAT | 2.11 | 2.39 | 2.83 | 0.564 | 1.13 | 3.48 | 0.141 | 0.651 | 0.283
9 | CAAACTAGGTCAAGGTCACAGTCGGTTTGTGCCA | 5.15 | 6.22 | 6.99 | 2.66 | 5.94 | 4.67 | 4.75 | 5.06 | 4.27
10 | AGAATGAGGTTAAGACCAGGGAAACAGAATACAT | 1.01 | 1.97 | 1.33 | 0.973 | 2.47 | 2.48 | 0.691 | 1.03 | 0.514
11 | GTACCAAGGTGAAGAGGTCGTTGATGAGTAGGCG | 2.46 | 3.26 | 1.79 | 0.608 | 2.65 | 2.47 | 1.09 | 2.71 | 2.21
12 | TAGCCTAGGTCAGATCGGACCAGTATACGCTATA | 1.86 | 2.7 | 3.46 | -0.00524 | 1.46 | 2.55 | -0.155 | 0.34 | -0.597
13 | TCTATTAGTTGATTAGGGCAAACGAAACAGCGGA | 0.43 | 0.388 | 0.663 | 0.888 | 0.631 | 0.515 | 0.119 | 0.637 | 0.435
14 | GCACATAGGTAATACAAGGTGAAAGTCCGATTGT | 0.838 | 0.572 | 0.547 | 0.115 | 0.869 | 4.19 | 1.02 | 0.394 | -0.0736
15 | CCTATTGGGCCATTCAGAGGTCATTGATCATATG | 4.13 | 4.69 | 3.34 | 1.48 | 3.41 | 3.37 | 1.54 | 3.98 | 3.79
16 | CGAACTAGGTCATTGACAGGACACTGAATAGTAA | 2.8 | 4.6 | 3.84 | 2.58 | 2.46 | 3.03 | 1.06 | 2.52 | 1.18
17 | TCTGCTAGGTTAACGATGGTCAGCTAATCTGCTA | 0.605 | 0.561 | 0.688 | 0.00765 | 0.42 | 1 | -1.07 | -0.0905 | -0.957
18 | CCTCGGAGGCCAGAAGGTCAGAGCTGTCCGCTTT | 3.49 | 3.66 | 3.12 | -0.11 | 2.05 | 1.67 | 0.0524 | 0.72 | -0.311
19 | CCTGCTAGGTCAATGGTCAGATAAAGCAGCTCGC | 2.54 | 3.8 | 4.61 | 1.55 | 2.45 | 2.12 | 0.626 | 0.927 | 0.232
20 | ATACCAAGGTGAACGTGAGGTCGTTGATACTAAC | 2.68 | 3.63 | 1.98 | 1.19 | 2.68 | 4.11 | 3.14 | 4.41 | 3.61
21 | TCTATTAGTTGATTATGGCAACCGAAACAGCGGA | -0.245 | 0.408 | 0.199 | 1.38 | 0.509 | 0.165 | 0.396 | 1.08 | 0.715
22 | CGTCAAAGTTCAGCTAAGGTAACGTAAAGCACGC | 3.8 | 4.28 | 5.29 | 3.46 | 3.15 | 5.46 | 2.11 | 3.33 | 1.84
23 | TCGAGGAGGTTAGTCGGGGCATTCAGCCAACATA | 1.08 | 0.581 | 0.486 | 0.514 | 0.67 | 2.08 | 0.602 | 3.8 | 1.04
24 | GGTTACGGGTCAAAGGTTATAGCATGAATAGAAT | 3.44 | 6.91 | 4.71 | 1.89 | 9.23 | 4.06 | 0.33 | 5.46 | 1.64
25 | ACTAGCCGGCCAAGGGTCACTCAAGATTAGTCCG | 3.6 | 3.96 | 3.47 | -0.0861 | 3.65 | 2.5 | 0.383 | 2.59 | 0.509
26 | CCTGCTAGGTCATGGTCAGCTATTCTACAGTATG | 3.14 | 3.88 | 4.48 | 2.05 | 2.65 | 2.93 | 1.28 | 1.52 | 0.248

Row | Sequence | PBM binding z-score [1] | PBM binding z-score [2] | PBM binding z-score [3] | PBM binding z-score [4] | PBM binding z-score [5] | PBM binding z-score [6] | PBM binding z-score [7] | PBM binding z-score [8] | PBM binding z-score [9]
27 | CGAACTAGGTCATCCAGGACAGTGTATACATTGA | 3.16 | 3.92 | 4.85 | 2.47 | 3.21 | 3.62 | 2.17 | 4.57 | 2.4
28 | ACAGCCAGGTGAGTGAAGGTAACTCAGCTGGACG | -0.424 | -0.155 | -0.0105 | -0.98 | -0.177 | 1.46 | -0.534 | -0.635 | -0.751
29 | TATACAGGGTCAAAGGCCCGAGTACGAATGTCGA | 2.83 | 5.28 | 4.67 | 2.83 | 5.91 | 3.23 | 0.794 | 4.53 | 2.5
30 | CCTGCTAGGTCATGGTCCGCTAATCTACAGTATG | 2.55 | 3.73 | 4.05 | 1.74 | 2.66 | 2.86 | 1.1 | 1.27 | 0.414
31 | TCATATAGGTAAAAGGTGAAAATCGGTGTGGTAA | 1.58 | 2.04 | 0.775 | 1.69 | 3.08 | 1.56 | 0.242 | 1.65 | 0.627
32 | AGAACGAGGGCAATGAGTTGATAGTACGGGTGGC | 1.2 | 1.3 | 1.61 | 2.24 | 0.933 | 0.88 | -0.483 | 5.53 | 3.56
33 | CCTCGGAGGACAACAGGAGGCCAGAGCTGCCAGA | 0.662 | 0.553 | 1.08 | -0.152 | -0.394 | 0.476 | -0.155 | -0.504 | -0.208
34 | TTACCAAAGTGAGCTGAGGTCGTTGATCCAACTC | 0.526 | 0.117 | -0.105 | -0.0811 | 0.805 | 3.02 | 1.36 | 1.84 | 1.95
35 | AATACAGAGTCACTAGGCCAGAGTAGGTACGAAT | 0.0526 | 0.21 | 0.516 | -0.494 | 0.28 | -0.12 | -0.685 | -0.0941 | -0.0774
36 | TCTTGAAGATCAGCAGGTTAAGAAAGCTGGCCAA | -0.114 | -0.154 | -0.281 | 0.572 | 0.316 | -0.00481 | -1.05 | 0.374 | -0.317
37 | GCAGACAGGTGAAACGCAGGTAACTCATGGTGGC | 0.0324 | 0.941 | 0.44 | -0.582 | 0.943 | 1 | -0.808 | -0.567 | -0.818
38 | TCTATTACTTGAAGGGCAACCGACGAGTCCGTTT | 1.51 | 0.815 | 0.75 | 1.72 | 0.98 | 0.289 | 0.362 | 1.28 | 1.46
39 | GGAACGAGGGCAAAGTTGTTAGCATCTGTCGACG | 1.15 | 1.47 | 1.48 | 2.61 | 1.11 | 1.12 | -0.449 | 1.09 | 1.32
40 | TCTTGTAGATCAATAGAGATTAAGAAAGTGCGCT | -0.717 | 0.0195 | 0.0177 | 0.545 | 0.326 | -0.317 | -1.06 | 0.285 | -0.336
41 | ATCTCTAGGTAACCCAGTTCAGTGAATGCCGAAC | 0.825 | 0.714 | 0.439 | 0.564 | 0.828 | 1.45 | 0.872 | 2.74 | 1.39
42 | AGAATGAGGTTAAGATCAGGGACACAGAATACAT | 1.6 | 2.36 | 2.14 | 1.14 | 2.48 | 3.39 | 2 | 1.93 | 1.12
43 | CCTCGGAGGACGGAAGGTCAGAGCTGTCCGCTTT | 2.97 | 2.49 | 2.14 | -0.0504 | 1.69 | 1.94 | -0.304 | 0.873 | -0.0606
44 | TGAATAAGGTTAAAGATCAGGGAACGTGGCGTCG | 1.04 | 2.51 | 1.72 | 0.599 | 3.39 | 2.48 | 0.616 | 1.37 | 0.301
45 | CCTAGCAGGCCAATCTGTGTCACTCAAGGCTTGA | 0.114 | -0.172 | 0.279 | 0.249 | -0.389 | 0.791 | -0.64 | -0.331 | -0.327
46 | AGAACGAGGGCACTCTGAGTTGATAGCAGAGTAG | 0.374 | 1.4 | 1.55 | 2.21 | 0.823 | 1.29 | -0.153 | 1.88 | 1.73
47 | CAAACTAGGTCACAGAGGTCAAAGCCCGTGCGTA | 5.57 | 7.25 | 7.63 | 3.22 | 7.75 | 4.82 | 2.99 | 7.81 | 6.06
48 | CAAACTAGGTAAAGAGGTCAAAGTCCGCTTCCCG | 4.1 | 5.02 | 4 | 2.13 | 5.62 | 3.75 | 1.47 | 4.92 | 4.05
49 | ATATGTAGGTTAAGGGGCATTCAGGTTGGTTCGC | 2.06 | 1.58 | 1.19 | 1.17 | 1.85 | 1.82 | 1.46 | 2.2 | 2.03
50 | TCTTGTAGATGAGCAGGTTAAGAAAGCTGGCCAA | -0.681 | -0.327 | -0.525 | -0.188 | 0.00792 | -0.277 | -0.72 | -0.0672 | -0.433
51 | CCTGCTAGGTCAATAGTCAGCTAAAGCAGCTCGC | 2.18 | 3.06 | 3.91 | 1.56 | 1.42 | 1.74 | 0.258 | 0.487 | -0.379
52 | TAGCCTAGGTCTTTCAGGGGCCAGTATAGAAAGC | 0.423 | 0.873 | 0.295 | -0.58 | -0.286 | 0.663 | -0.603 | -0.481 | -0.407
